Test [1] can be described thus: small molecules captured by biotinylated probe aFSTL3 – biochemical, small-molecule microarray, fluorescence 635/667, stem cell growth factor project, primary screen (AID 1064).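 Note: measures binding of the biotinylated anti-FSTL3 antibody to printed compounds.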 Conditions: higher = more signal.
Test [2] is described as follows: binders from COS7 lysate, DM2A8 probe, primary screen, torsin A project, cell lysate, small-molecule microarray, fluorescence 635/667 (AID 1065). The conditions noted are these: higher = more signal, COS7 lysate expressing mutant human TOR1A.
A short description of test [3]: small molecules captured by biotinylated probe aFGF2 – biochemical, small-molecule microarray, fluorescence 635/667, stem cell growth factor project, primary screen (AID 1067).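 Note: measures binding of biotinylated aFGF2 protein to printed compounds on slides; z-score merges feature fluorescence and signal-to-noise across triplicate slides.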 Conditions: higher = more signal.
Test [4] is described as follows: small molecules captured by biotinylated probe aFGF10 – biochemical, small-molecule microarray, fluorescence 635/667, stem cell growth factor project, primary screen (AID 1071).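 Note: score merges 667 nm spot intensity and signal to noise from triplicate slides.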 The conditions noted are these: higher = more signal.
Test [5] deals with Neurogenic locus notch homolog protein 2 (Homo sapiens) (UniProt Q04721). The experiment in a line: small molecules binding Notch2 protein – biochemical, small-molecule microarray, 635 nm fluorescence, stem cell growth factors, primary screen (AID 1073). Conditions: higher = more signal.
The target of test [6] is Pro-neuregulin-1, membrane-bound isoform (Homo sapiens) (UniProt Q02297). Description: small molecules binding neuregulin-1 protein – biochemical, small-molecule microarray, fluorescence 635/667, psychiatric disease protein project, primary screen (AID 1075).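 Note: score combines 667 nm spot fluorescence with signal to noise.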 The conditions noted are these: NRG1 binding, 635 nm fluorescence, higher = more signal.
Test [7] has as its system Neuregulin-1 EGF-like domain. Description: small molecules binding NRG1 EGF domain – biochemical, small-molecule microarray, 635 nm fluorescence, primary screen (AID 1081).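 Note: binding of the protein to compounds printed on small-molecule microarray slides.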 The conditions noted are these: higher = more signal.
Test [8] in a line: FRG1 expression reporter modulators in myotubes – cell-based, C2C12 myotubes, firefly/Renilla luciferase, luminescence, FRG1 inhibition for FSHD, primary screen (AID 1084). Conditions: FRG1 promoter luciferase, higher = more signal, called active from +8 up or from −8 down.
The nature of test [9]: small molecules captured by biotinylated probe aFST – biochemical, small-molecule microarray, fluorescence 635/667, stem cell growth factor project, primary screen (AID 1086).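 Note: score merges 667 nm fluorescence with signal-to-noise of each printed compound spot.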 The conditions noted are these: higher = more signal.
Test [10] is described as follows: binders of probe aHhip on microarray, primary screen, stem cell growth factor project, biochemical, small-molecule microarray, fluorescence 635/667 (AID 1087).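 Note: score merges spot fluorescence at 667nm with spot signal to noise ratio.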 The conditions noted are these: higher = more signal.
For test [11], the system named is PRMT1 (protein arginine N-methyltransferase 1). Description: small molecules binding arginine methyltransferase PRMT1 – biochemical, small-molecule microarray, 635 nm fluorescence, primary screen (AID 1088).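 Note: binding of Prmt1 protein to compounds spotted on small-molecule microarray slides.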 Conditions: higher = more signal.
Test [12] in a line: growth effects on S. cerevisiae YJM789 – YJM789 clinical isolate, OD600, 24 h, basal, primary screen (AID 1089).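 Note: growth of clinical yeast isolate S. cerevisiae YJM 789 seeded 1000 cells per well; test concentration not given here.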 Conditions: higher = more signal, called active from +8 up or from −8 down.
Test [13] is described as follows: S. pombe growth modifiers, basal conditions – strain 972, OD600, 24 h, no modulator, primary screen (AID 1090).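 Note: basal condition with compound alone and no growth modifier present; test concentration not given here.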 Conditions: S. pombe 972 growth, higher = more signal, called active from +8 up or from −8 down.
A short description of test [14]: budding yeast growth modifiers under rapamycin – strain BY4716, OD600, 96 h, primary screen (AID 1091). Note: test concentration not given here. The conditions noted are these: S. cerevisiae BY4716 + rapamycin, higher = more signal, called active from +8 up or from −8 down.
Test [15] concerns the target Torsin-1A-interacting protein 2 (Homo sapiens) (UniProt Q8NFQ8). The experiment in a line: small molecules binding lysate-expressed LULL1 – cell lysate, human LULL1 lysate, 635/667 nm fluorescence, primary screen (AID 1092).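 Note: score merges per-feature 667 nm fluorescence with signal-to-noise.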 Conditions: small-molecule microarray, hLULL1 lysate binding, 635 nm fluorescence; higher = more signal.
Test [16] can be described thus: optical density change of DRC41 E. coli – strain DRC41, OD650, 24 h, E. coli filamentation project, primary screen (AID 1093).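 Note: MC1000 strain lacking acrAB efflux and sulA so SOS filamentation is blocked; test concentration not given here.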 The conditions noted are these: E. coli DRC41 growth, higher = more signal, called active from +8 up or from −8 down.
Test [17] is described as follows: probe aLefty2 binding to arrayed compounds – biochemical, biotinylated probe, 635/667 nm fluorescence, primary screen (AID 1094).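 Note: score merges spot fluorescence near 667 nm with spot signal-to-noise ratio.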 The conditions noted are these: small-molecule microarray, higher = more signal.
Test [18] relates to Noggin (protein binding on small-molecule microarray). The experiment in a line: small molecules binding Noggin protein – biochemical, 635/667 nm fluorescence, primary screen (AID 1095).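 Note: score merges 667 nm feature fluorescence with signal to noise over triplicate slides.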 The conditions noted are these: 635 nm fluorescence, higher = more signal.
Test [19] has as its target Neurogenic locus notch homolog protein 3 (Homo sapiens) (UniProt Q9UM47). Description: small molecules binding NOTCH3 protein – biochemical, 635/667 nm fluorescence, primary screen (AID 1096). The conditions noted are these: small-molecule microarray, 635 nm fluorescence, higher = more signal.
A short description of test [20]: probe aEGFR binding to arrayed compounds – biochemical, biotinylated probe, 635/667 nm fluorescence, primary screen (AID 1097).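 Note: probe is a biotinylated anti-EGFR antibody binding compounds printed on slides; score combines fluorescence near 667 nm and signal to noise of each spot.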 The conditions noted are these: small-molecule microarray, higher = more signal.

The source made the active and inactive calls.

Chain of Neurogenic locus notch homolog protein 2 (Homo sapiens) (Q04721 whole entry, looked up, canonical isoform): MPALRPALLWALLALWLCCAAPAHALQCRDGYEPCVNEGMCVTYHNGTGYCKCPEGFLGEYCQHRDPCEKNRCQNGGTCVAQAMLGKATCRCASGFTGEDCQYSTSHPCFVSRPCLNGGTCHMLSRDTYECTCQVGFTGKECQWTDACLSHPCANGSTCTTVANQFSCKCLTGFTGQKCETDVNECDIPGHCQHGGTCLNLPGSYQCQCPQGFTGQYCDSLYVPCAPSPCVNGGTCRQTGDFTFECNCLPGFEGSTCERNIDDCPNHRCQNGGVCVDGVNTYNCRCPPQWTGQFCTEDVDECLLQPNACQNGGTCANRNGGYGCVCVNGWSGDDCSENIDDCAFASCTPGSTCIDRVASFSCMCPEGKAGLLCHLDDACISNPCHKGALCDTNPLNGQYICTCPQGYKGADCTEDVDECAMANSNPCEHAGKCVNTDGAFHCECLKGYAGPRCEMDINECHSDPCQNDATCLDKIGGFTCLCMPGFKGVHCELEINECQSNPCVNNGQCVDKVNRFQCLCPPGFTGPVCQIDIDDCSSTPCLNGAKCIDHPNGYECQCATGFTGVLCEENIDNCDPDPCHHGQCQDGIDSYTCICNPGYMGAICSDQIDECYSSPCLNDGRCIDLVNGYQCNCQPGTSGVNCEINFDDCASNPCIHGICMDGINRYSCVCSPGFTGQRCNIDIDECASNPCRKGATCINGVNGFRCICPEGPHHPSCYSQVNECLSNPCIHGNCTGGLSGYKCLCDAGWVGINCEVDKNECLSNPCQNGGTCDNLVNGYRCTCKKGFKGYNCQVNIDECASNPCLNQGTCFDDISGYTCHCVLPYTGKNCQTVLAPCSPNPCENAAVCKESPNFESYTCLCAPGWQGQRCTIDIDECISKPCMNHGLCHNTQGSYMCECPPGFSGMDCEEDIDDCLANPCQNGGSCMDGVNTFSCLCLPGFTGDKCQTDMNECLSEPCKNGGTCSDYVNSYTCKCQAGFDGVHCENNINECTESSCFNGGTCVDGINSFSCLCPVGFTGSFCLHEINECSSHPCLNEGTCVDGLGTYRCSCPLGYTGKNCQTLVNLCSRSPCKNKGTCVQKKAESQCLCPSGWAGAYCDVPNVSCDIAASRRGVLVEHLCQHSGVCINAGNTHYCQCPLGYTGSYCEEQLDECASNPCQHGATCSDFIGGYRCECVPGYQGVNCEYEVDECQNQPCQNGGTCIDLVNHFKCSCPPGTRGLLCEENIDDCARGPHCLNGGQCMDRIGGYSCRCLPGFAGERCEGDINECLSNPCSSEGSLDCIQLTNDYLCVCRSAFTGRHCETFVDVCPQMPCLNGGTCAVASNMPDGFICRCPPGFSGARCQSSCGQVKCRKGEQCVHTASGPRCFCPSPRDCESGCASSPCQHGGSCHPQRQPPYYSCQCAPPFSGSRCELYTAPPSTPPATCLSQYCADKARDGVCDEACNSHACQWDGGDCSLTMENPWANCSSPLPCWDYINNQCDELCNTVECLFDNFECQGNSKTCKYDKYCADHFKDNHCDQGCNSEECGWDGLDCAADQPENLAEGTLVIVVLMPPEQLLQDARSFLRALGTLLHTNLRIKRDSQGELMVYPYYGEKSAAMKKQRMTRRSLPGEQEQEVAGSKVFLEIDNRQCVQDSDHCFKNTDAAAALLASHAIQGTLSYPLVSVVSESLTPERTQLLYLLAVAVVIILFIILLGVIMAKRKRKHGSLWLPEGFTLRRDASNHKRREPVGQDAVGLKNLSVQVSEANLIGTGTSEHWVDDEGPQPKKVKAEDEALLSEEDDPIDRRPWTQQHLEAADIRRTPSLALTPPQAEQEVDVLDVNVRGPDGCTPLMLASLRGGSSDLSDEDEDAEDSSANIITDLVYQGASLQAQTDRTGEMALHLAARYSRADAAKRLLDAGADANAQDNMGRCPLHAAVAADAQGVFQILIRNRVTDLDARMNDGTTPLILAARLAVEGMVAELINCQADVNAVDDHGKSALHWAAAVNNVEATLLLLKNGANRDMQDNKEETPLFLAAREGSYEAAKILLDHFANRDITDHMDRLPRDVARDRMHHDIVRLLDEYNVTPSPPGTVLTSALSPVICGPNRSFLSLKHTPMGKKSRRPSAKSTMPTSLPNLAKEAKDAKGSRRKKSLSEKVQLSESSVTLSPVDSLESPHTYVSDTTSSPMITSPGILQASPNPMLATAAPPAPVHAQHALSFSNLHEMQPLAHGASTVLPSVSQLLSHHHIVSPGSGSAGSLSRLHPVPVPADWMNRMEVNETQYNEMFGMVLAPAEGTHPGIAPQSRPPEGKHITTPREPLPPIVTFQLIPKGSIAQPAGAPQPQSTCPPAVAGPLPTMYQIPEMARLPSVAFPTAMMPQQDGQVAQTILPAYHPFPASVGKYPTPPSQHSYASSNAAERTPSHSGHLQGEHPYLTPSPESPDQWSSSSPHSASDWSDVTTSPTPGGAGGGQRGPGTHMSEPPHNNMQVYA
Chain of Pro-neuregulin-1, membrane-bound isoform (Homo sapiens) (Q02297 whole entry, looked up, the tested form may be a part, canonical isoform): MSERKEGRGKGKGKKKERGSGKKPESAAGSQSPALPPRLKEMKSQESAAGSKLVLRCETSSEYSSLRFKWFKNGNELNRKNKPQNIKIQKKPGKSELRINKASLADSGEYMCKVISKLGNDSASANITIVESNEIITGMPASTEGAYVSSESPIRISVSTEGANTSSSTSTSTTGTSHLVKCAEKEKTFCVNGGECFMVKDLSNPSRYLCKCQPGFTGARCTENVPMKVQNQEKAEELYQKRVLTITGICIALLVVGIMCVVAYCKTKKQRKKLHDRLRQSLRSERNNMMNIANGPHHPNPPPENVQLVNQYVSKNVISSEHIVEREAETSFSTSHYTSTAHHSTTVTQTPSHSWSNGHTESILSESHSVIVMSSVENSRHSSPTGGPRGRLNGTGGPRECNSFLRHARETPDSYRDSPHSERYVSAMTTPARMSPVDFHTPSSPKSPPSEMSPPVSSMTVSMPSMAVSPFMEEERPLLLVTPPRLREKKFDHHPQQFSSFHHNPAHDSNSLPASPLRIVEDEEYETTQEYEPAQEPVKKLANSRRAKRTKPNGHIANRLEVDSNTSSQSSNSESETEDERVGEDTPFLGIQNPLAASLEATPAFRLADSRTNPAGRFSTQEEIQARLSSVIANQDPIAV
Chain of Torsin-1A-interacting protein 2 (Homo sapiens) (Q8NFQ8 whole entry, looked up): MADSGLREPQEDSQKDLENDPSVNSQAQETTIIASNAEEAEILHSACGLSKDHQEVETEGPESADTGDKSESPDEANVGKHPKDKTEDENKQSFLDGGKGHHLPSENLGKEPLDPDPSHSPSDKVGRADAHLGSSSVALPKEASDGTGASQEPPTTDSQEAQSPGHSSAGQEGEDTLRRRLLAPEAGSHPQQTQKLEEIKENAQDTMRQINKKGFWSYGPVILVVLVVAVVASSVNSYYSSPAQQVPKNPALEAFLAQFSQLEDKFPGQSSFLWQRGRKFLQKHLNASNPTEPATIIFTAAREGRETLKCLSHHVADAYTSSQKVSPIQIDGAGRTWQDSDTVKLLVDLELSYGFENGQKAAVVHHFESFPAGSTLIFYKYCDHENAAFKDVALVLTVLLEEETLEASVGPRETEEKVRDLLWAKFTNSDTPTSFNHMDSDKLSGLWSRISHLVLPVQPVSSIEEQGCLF

With `C[n+]1ccc(-c2ccc(CO)cc2)cc1`, the composite z-score is 0.772 in test [1]; -0.688 in test [2]; -0.131 in test [3]; -0.116 in test [4]; 1.08 in test [5]; 0.0728 in test [6]. Also, the composite z-score in test [7] was 0.0658; in test [9] it was -0.0846; in test [10], 0.0053; in [11] it was 1.37; in test [15], -0.202; in [17], 0.149. Further, the results for the composite z-score in [18], in [19] and in test [20] were 0.634, 1.06 and -0.188, respectively. For the same molecule, the z-score in test [8] is 0.65 (inactive); in [12], -1.14 (inactive); in [13] it was -0.902 (inactive); in test [14] it was 3.9 (inactive); in test [16], 0.917 (inactive).

As for `COc1cccc([C@@H]2Oc3ccc(OC)cc3C(=O)[C@H]2O)c1`, the composite z-score in test [1] is -0.457; in test [2], 0.0796; in [3] it was 0.0288; in test [4], 0.209; in test [5] it was 0.5; in [6] it was 0.788. Further, the composite z-score was 1.04 in test [7]; -0.0662 in [9]; -0.0994 in test [10]; 0.597 in test [11]; 0.704 in test [15]; -0.173 in test [17]. The composite z-score in test [18] was 0.052; in test [19], 0.415; in test [20], -0.0697. Further, the z-score in [8] is 7.25 (inactive); in test [12], -2.23 (inactive); in test [13] it was -4.98 (inactive); in [14], -2.1 (inactive); in [16], 0.349 (inactive).

For `CO[C@H]1COC(=O)CCC[C@@H](C)[C@H](OC)COC(=O)[C@@H](C)NC(=O)CC=C[C@@H]1C`, the composite z-score is -0.467 in test [1]; 2.11 in test [2]; -0.235 in test [3]; -0.0534 in test [4]; -0.314 in [5]; -0.523 in test [6]. For the same molecule, the composite z-score was -0.723 in test [7]; 0.0835 in test [9]; -0.0994 in test [10]; 1.4 in [11]; -1.7 in test [15]; -0.145 in test [17]. In addition, the composite z-score in [18] is 1.27; in [19] it was 0.571; in test [20], 0.0115. For the same molecule, the z-score in test [8] is 0.947 (inactive); in test [12], -0.994 (inactive); in [13], -1.11 (inactive); in test [14], 0.0722 (inactive); in test [16], -0.597 (inactive).

Regarding `O=C(NN=C1C[C@@H](O)[C@@H](O)[C@@H]2[C@@H]3C(=O)N(Cc4ccccc4)C(=O)[C@@H]3CC[C@@H]12)OCc1ccccc1`, the composite z-score in [1] was -0.404; in test [2], 0.408; in test [3] it was -0.0229; in [4], 0.155; in [5], 0.495; in test [6] it was -0.358. Besides, the composite z-score in test [7] is -0.871; in [9], -0.0711; in [10] it was 0.233; in test [11] it was -0.395; in [15], -0.802; in [17], -0.112. Also, the composite z-score in [18] stood at 0.509; in test [19], 0.188; in [20], 0.0551. Further, the z-score in test [8] was -0.119 (inactive); in test [12] it was -0.227 (inactive); in [13], -0.148 (inactive); in test [14], -0.413 (inactive); in test [16] it was 0.258 (inactive).

With `C[C@@H](c1ccccc1)N1C(=O)[C@H]2[C@H]3[C@H](O)[C@H](O)CC(=NO[C@@H]4O[C@H](CO)[C@@H](O)[C@H](O)[C@H]4O)[C@@H]3CC[C@H]2C1=O`, the composite z-score is -0.395 in [1]; 0.764 in test [2]; -0.0428 in test [3]; 0.306 in test [4]; 0.641 in test [5]; -0.319 in test [6]. Moreover, the composite z-score in [7] is 0.752; in test [9], 0.205; in test [10] it was -0.0618; in [11], 0.0967; in [15] it was 0.652; in test [17], -0.126. For the same molecule, the composite z-score stood at 0.111 in test [18], 0.372 in test [19] and 0.0271 in test [20]. In addition, the z-score in test [8] is 0.19 (inactive); in test [12] it was 0.114 (inactive); in test [13], 0.149 (inactive); in test [14], -0.967 (inactive); in [16], 0.345 (inactive).

Values taken from PubChem BioAssay.
